The values below come from PubChem BioAssay AID488789 (Broad Institute, 2010).

In the experiment the target is Trypsin (Sus scrofa) (UniProt P00761). In words: porcine trypsin inhibitors, dose response, selectivity assay for Rce1 protease inhibitor project, biochemical, quenched peptide fluorescence, cherry-pick (AID 488789).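 Also: more negative means stronger trypsin inhibition.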

The structures appear in SMILES notation. Entries with a potency or affinity are not part of this list. Records with an inconclusive call do not appear. Active and inactive are the calls of the source.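 The calls were made as follows: active = samples whose fitted half-maximal inhibition concentration is no more than ten times the top valid dose tested; inconclusive = flat response between -70 and -30, or invalid curve fit; inactive = flat within 30 of zero, potency above limit, or signal rising.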

Sequence of Trypsin (Sus scrofa) (P00761 whole entry, looked up): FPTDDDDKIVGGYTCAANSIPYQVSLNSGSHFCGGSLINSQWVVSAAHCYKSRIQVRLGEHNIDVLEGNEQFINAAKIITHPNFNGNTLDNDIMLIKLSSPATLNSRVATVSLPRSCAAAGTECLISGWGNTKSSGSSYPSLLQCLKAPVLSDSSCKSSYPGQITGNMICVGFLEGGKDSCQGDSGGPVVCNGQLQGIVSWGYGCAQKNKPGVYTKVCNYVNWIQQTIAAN

As for `COc1ccccc1-n1c(-c2ccccc2)c[nH]c1=S`, the call was inactive.
Next, `COC(=O)C(Cc1ccccc1)OS(N)(=O)=O` (centres undefined): “inactive”.
Next, `O=C1CN(S(=O)(=O)c2ccc([N+](=O)[O-])cc2)CC(=O)N1`: “inactive”; `CCN1CCN(CC(O)COc2ccc3c(C)cc(=O)oc3c2)CC1` (centres undefined): “inactive”.
Take `C/C(CC(=O)NCc1ccco1)=N\NC(=O)c1ccc([N+](=O)[O-])cc1Cl`: the outcome was inactive.
Next, `Cc1ccc(C(=O)c2c3ccccc3[n+]([O-])n2CCO)cc1`: “inactive”.
Consider `O=C(Nc1cccc2ncccc12)c1cccnc1`, for which the compound was called inactive.
As for `CC(=O)N1c2ccc([N+](=O)[O-])cc2NC(=O)CC1C` (centres undefined), the entry is “inactive”; as for `O=C(CC1(O)C(=O)N(C/C=C/c2ccccc2)c2ccccc21)c1ccccn1` (centres undefined), “inactive”; as for `CC(C)C[C@H](NC(=O)c1nc[nH]c1C(=O)N1CCNCC1)C(=O)OCc1ccccc1`, “inactive”.
Next, `Cc1cc(N2CCN(C(c3ccccc3)c3ccccc3)CC2)n2ncnc2n1`: “inactive”; `COc1ccc(C(=O)/C=C/c2ccc(OC)cc2OC)c(O)c1`: “inactive”; `CN(C(=O)COC(=O)c1cn(-c2ccccc2)nc1-c1ccccc1)C1CCS(=O)(=O)C1` (centres undefined): “inactive”.
As for `O=S(=O)(CC(CN1CCOCC1)N1CCOCC1)c1ccccc1` (centres undefined), the entry is “inactive”; as for `Cc1cccc(NC(=O)C2(c3ccc([N+](=O)[O-])cc3)CCCC2)c1`, “inactive”; as for `CCOc1ccc(-n2c(SCc3ccc([N+](=O)[O-])cc3)nnc2-c2ccc(OC)cc2)cc1`, “inactive”.
As for `CC1(c2ccc(OCC#N)cc2)C=C(c2ccc(OCC#N)cc2)n2nc(C(F)(F)F)nc2N1` (centres undefined), the compound was called inactive.
Turning to `COc1cccc(-c2nc(C#N)c(N3CCN(C(=O)c4ccco4)CC3)o2)c1`, the compound was classed as inactive.
Next, `CC(C)c1c(C(=O)N/N=C/c2ccsc2)nnn1-c1nonc1N`: “inactive”; `C/C(Cl)=C\Cn1c(O)c(N=NC(N)=S)c2cc(Br)ccc21`: “inactive”.
Consider `Nc1nc2c(ncn2COC(CO)CO)c(=O)[nH]1`, for which the call was inactive.
Turning to `COC(=O)CSc1nc(N)c2c3c(sc2n1)C(c1ccccc1)SC(c1ccccc1)C3` (centres undefined), the outcome was inactive.
Next, `C=C(C)CSc1nc2sc3c(c2c(=O)n1-c1ccc(OC)cc1)CCN(C)C3`: “inactive”; `COc1ccc(C(CNC(=O)COc2cc(C)c(Cl)c(C)c2)N2CCCCC2)cc1` (centres undefined): “inactive”.
As for `CC(=O)Nc1ccc(Cl)cc1C1COC(=O)C1=N` (centres undefined), the entry is “inactive”; as for `Cc1ccc(NC(=O)CCc2ccc(S(=O)(=O)NC3CCCCC3)cc2)cc1`, “inactive”; as for `CCC1CCCCN1C(=O)NC(=O)c1ccccc1` (centres undefined), “inactive”.
As for `O=C(O)CCc1nc2cc(C(F)(F)F)ccc2n(Cc2ccccc2)c1=O`, the entry is “inactive”; as for `CC1CCC/C(=C\Nc2ccccc2C(=O)O)C1=O` (centres undefined), “inactive”; as for `CCSCCOC(=O)C1=C(C)NC(=O)NC1c1ccccc1` (centres undefined), “inactive”.
Take `CSc1ccc(C(=O)C2CCCN(C(=O)c3cccnc3SC)C2)cc1` (centres undefined): the compound was classed as inactive.
As for `CCNC(=S)NNC(=O)CCn1cc(C)cn1`, the entry is “inactive”.
Turning to `Cc1ccc(-c2cc3cccc[n+]3cc2-c2ccc(C)cc2)cc1`, the compound was classed as inactive.
Next, `COCCNc1nc(N)c([N+](=O)[O-])c(N2CCCCCC2)n1`: “inactive”; `CCCCCCCCCC[N+](C)(C)CC/C=C1/c2ccccc2Sc2ccc(Cl)cc21`: “inactive”.
As for `CCn1cc(/C=C(\NC(=O)c2ccccc2F)C(=O)N2CCOCC2)c2ccccc21`, the entry is “inactive”.
As for `CS(=O)(=O)c1ccc(C(=O)OCC(=O)N(CCc2ccccc2)Cc2ccccc2)cc1`, the entry is “inactive”; as for `CC(C)CC(=O)Nc1ccc2oc(-c3cccnc3)nc2c1`, “inactive”; as for `CC(C)CNC(=O)Nc1ccc(F)c(Cl)c1`, “inactive”.
As to `CCOC(=O)C1=C(C)OC(N)=C(C#N)C1c1cc2c(cc1[N+](=O)[O-])OCO2` (centres undefined), the outcome was inactive.
For the compound `CCN(Cc1ccccc1)S(=O)(=O)c1ccc(C(=O)N(CCCN(C)C)c2nc3c(C)c(C)ccc3s2)cc1`, the outcome was inactive.
As for `Nc1c(Cl)cc(C2=NCCn3nc4cc(C(F)(F)F)ccc4c32)cc1Cl`, the entry is “inactive”; as for `CCOc1ccc(N(CC(=O)NC2CC3CCC2C3)S(=O)(=O)c2ccccc2)cc1` (centres undefined), “inactive”.
Next, `Cc1cc(C)n2nc(CC(=O)NNC(=O)c3ccc(N(C)C)cc3)nc2n1`: “inactive”; `Cc1nc(-c2ccc(Cl)cc2)sc1C1(C)CC(c2ccccc2Br)=NO1` (centres undefined): “inactive”; `COCc1c(C(=O)N/N=C/C2CC=CCC2)nnn1-c1nonc1N` (centres undefined): “inactive”.
Next, `CC(=O)c1c(O)cc(O)c(C(C)=O)c1O`: “inactive”.
In the case of `CCOc1ccc(N(Cc2ccc(OC)cc2)C(=O)c2ccco2)cc1`, the outcome was inactive.
`COc1ccc(-c2c(C)oc3c(CN4CCN(C)CC4)c(O)ccc3c2=O)cc1`: the call was inactive.
